Rows were chosen to be rich in hits. Some 1.6% of all compounds tested hit in one or more screens of this group.
OPRM1-OPRD1 inv – inverse agonists of MOR-DOR heterodimerization, primary screen, cell-based, luminescence; Mu-type opioid receptor (Homo sapiens) + Delta-type opioid receptor (Homo sapiens), …; cell-based MOR-DOR heterodimer luminescence, inverse agonism; inhibition, % at 9.3 µM; actives 0.21% (n = 340,000); AID 504357, 2011; in the data active = inhibition above about 22%, passing the limit was not always enough
HTR5A ag ctr – HTR5A agonists in luminescence cell assay, primary screen, counter-screen for OPRM1-OPRD1 heterodimer agonist project, full-deck HTS; 5-hydroxytryptamine receptor 5A (Homo sapiens), P47898; cell-based; activation, % at 9.3 µM; actives 0.61% (n = 340,000); in the data active = activation mostly above about 9.5%, no sharp cut-off; inactive = mostly below about 7.6%
HTR5A inv ag – HTR5A inverse agonists in luminescence cell assay, primary screen, counter-screen for OPRM1-OPRD1 heterodimer inverse agonist project, full-deck HTS; actives 0.083% (n = 340,000); 5-hydroxytryptamine receptor 5A (Homo sapiens), P47898; HTR5A cell line, inverse agonism; AID 504634, 2011; inhibition, % at 9.3 µM; in the data active = inhibition mostly above about 23%, no sharp cut-off; inactive = mostly below about 18%
MOR-DOR ag-1 – agonists of OPRM1-OPRD1 heterodimerization, primary screen, cell-based, luminescence; Mu-type opioid receptor (Homo sapiens) + Delta-type opioid receptor (Homo sapiens), …; cells; activation, % at 9.3 µM; actives 0.3% (n = 340,000)
m5-HT2A agonist – mouse Htr2a agonists via beta-arrestin recruitment, primary screen, cell-based, luminescence | 5-hydroxytryptamine receptor 2A (Mus musculus), P35363 | CHO-K1 mHTR2A beta-arrestin complementation; percent of 30 µM serotonin response | activation, % at 7.6 µM | actives 0.66% (n = 360,000) | AID 624169, 2012;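 active = activation above a run cutoff, the mean activation of all tested compounds plus 3 SD, cut at about 14% in these data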
Target sequence (P35363 whole entry, looked up): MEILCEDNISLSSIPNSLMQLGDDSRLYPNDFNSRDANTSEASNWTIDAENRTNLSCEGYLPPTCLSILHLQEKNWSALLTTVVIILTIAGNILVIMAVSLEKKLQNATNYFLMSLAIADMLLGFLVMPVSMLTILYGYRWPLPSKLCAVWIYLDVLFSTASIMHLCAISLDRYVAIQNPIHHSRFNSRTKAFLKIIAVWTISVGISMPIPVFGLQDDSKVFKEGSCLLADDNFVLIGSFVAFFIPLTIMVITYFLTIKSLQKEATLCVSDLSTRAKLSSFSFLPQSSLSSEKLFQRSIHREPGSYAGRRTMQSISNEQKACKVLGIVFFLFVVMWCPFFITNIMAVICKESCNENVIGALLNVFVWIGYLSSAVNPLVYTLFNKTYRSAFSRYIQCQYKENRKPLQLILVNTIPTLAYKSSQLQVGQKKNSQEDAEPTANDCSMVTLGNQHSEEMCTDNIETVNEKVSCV
MOR-DOR ag-2 – OPRM1-OPRD1 heterodimerization promoters, counter-screen for HTR5A agonist project, cell-based, luminescence | AID 504913, 2011 | U2OS counter-screen cells, complementation luminescence, 3 h | activation, % at 9.3 µM | shares compounds with HTR5A ag ctr | actives 13% (n = 800)
HTR5A ag conf – HTR5A agonists, retest of hits, confirmation, cell-based, luminescence | shares compounds with HTR5A ag ctr | HTR5A agonist cell assay | activation, % at 9.3 µM | actives 17% (n = 800) | AID 504915, 2011; in the data active = activation above about 17%
Large screens that a line does not name were inactive (follow-up assays come after a bar, where shown). Rule as the data show it, unless noted: active = activation above about 18%; inactive = the rest.

Cc1cc(O)c(C(C)C)cc1C1(c2cc(C(C)C)c(O)cc2C)OC(=O)c2ccccc21	HTR5A ag ctr 20.2 | MOR-DOR ag-2 inactive | HTR5A ag conf inactive
CSc1ccc(CCNC(=O)CCc2nnc3ccc(N4CCOCC4)nn23)cc1	none
CC(C)(C)OC(=O)N[C@@H](C(=O)OC(C)(C)C)c1ccccc1	HTR5A ag ctr 25 | MOR-DOR ag-2 inactive | HTR5A ag conf inactive
C=Cc1ccc(CC2(C)C(=O)Nc3ccc(-c4cccnc4)cc32)cc1 (stereo not drawn)	none (no result: OPRM1-OPRD1 inv, HTR5A ag ctr, HTR5A inv ag, MOR-DOR ag-1)
O=S(=O)(Nc1cccc(-c2ccc3nncn3n2)c1)c1ccccc1F	HTR5A ag ctr 20.1 | MOR-DOR ag-2 18.4 | HTR5A ag conf inactive
CSCCNC(=O)c1ccc(OC2CCN(CCc3ccccc3)CC2)cc1	none
CCn1c(=O)c(C(=O)Nc2ncccc2C)c(O)c2ccccc21	HTR5A ag ctr 16.3 | MOR-DOR ag-2 inactive | HTR5A ag conf inactive
CCCCCCCCCC[n+]1cccc2c3ccccc3ccc21	HTR5A ag ctr 21.6 | MOR-DOR ag-2 inactive | HTR5A ag conf inactive
O=C(Nc1ccccc1C(=O)O)c1ccc2ccccc2n1	HTR5A ag ctr 25.7 | MOR-DOR ag-2 51.8 | HTR5A ag conf inactive
COC1=CC(=O)c2nc(Cl)ccc2C1=O	none (no result: OPRM1-OPRD1 inv, HTR5A ag ctr, HTR5A inv ag, MOR-DOR ag-1)
COc1ccc2[nH]c(C)c(CCNC(=S)Nc3cc(C)cc(C)c3)c2c1	HTR5A ag ctr 19.9 | MOR-DOR ag-2 inactive | HTR5A ag conf inactive
CCOC(=O)c1c(C)oc2c1c(C=NCCO)c(O)c1ccccc12	HTR5A ag ctr 16.5 | MOR-DOR ag-2 inactive | HTR5A ag conf inactive
COC(=O)C1=C(C)N(c2cc(Cl)cc(Cl)c2)C(=O)C1	HTR5A ag ctr 15 | MOR-DOR ag-2 inactive | HTR5A ag conf inactive
O=C1OCCC1=CN1CCCCC1	none (no result: OPRM1-OPRD1 inv, HTR5A ag ctr, HTR5A inv ag, MOR-DOR ag-1)
Cc1ccc(NC(=O)CCNS(=O)(=O)c2ccc3[nH]c(=O)oc3c2)cc1	none
CCCCOc1ccc(OCCNC(=O)C2CCCN2C(=O)Nc2ccccc2)cc1 (stereo not drawn)	HTR5A ag ctr 17 | MOR-DOR ag-2 inactive | HTR5A ag conf inactive
O=C(O)CCCC(=O)NCc1c(Cl)cccc1Sc1ccc(Cl)cc1	none
COc1ccc(C(=O)N/N=C/c2cc(Br)ccc2O)cc1OC	HTR5A ag ctr 17 | MOR-DOR ag-2 inactive | HTR5A ag conf inactive
O=C1c2cccc3c(O)ccc(c23)C(=O)N1Cc1ccccc1	HTR5A ag ctr 17.0 | MOR-DOR ag-2 19.8 | HTR5A ag conf inactive
COc1ccc(NC(=S)NCCc2c[nH]c3ccccc23)c(OC)c1	none
Nc1[nH]c(C(=O)c2ccccc2)c(-c2ccc(Cl)cc2Cl)c1C(=O)c1ccc(Br)cc1	none (no result: OPRM1-OPRD1 inv, HTR5A ag ctr, HTR5A inv ag, MOR-DOR ag-1)
CCOC(=O)c1ccc(Nc2nc(-c3cccnc3)nc3ccccc23)cc1	HTR5A ag ctr 29.2 | MOR-DOR ag-2 inactive | HTR5A ag conf inactive
CC(=O)Nc1ccc(CN(C)c2c(C)nc3ccc(C(=O)NC4CCN(Cc5ccccc5)CC4)cn23)cc1	none (no result: OPRM1-OPRD1 inv, HTR5A ag ctr, HTR5A inv ag, MOR-DOR ag-1)
Cc1ccc(N(C(=O)Cc2cccs2)C(C(=O)NC2CCCCC2)c2ccccn2)cc1C (stereo not drawn)	HTR5A ag ctr 15.4 | MOR-DOR ag-2 30.4 | HTR5A ag conf 18.6
CCOC(=O)c1c(-c2ccc(C)cc2)csc1NC(=O)c1cc2ccccc2oc1=O	HTR5A ag ctr 17.8 | MOR-DOR ag-2 inactive | HTR5A ag conf inactive
COC(=O)[C@@]12C[C@@H](CC(=O)NCc3cccs3)C(=O)N(Cc3ccco3)C1=CCC(C)(C)C2	none (no result: OPRM1-OPRD1 inv, HTR5A ag ctr, HTR5A inv ag, MOR-DOR ag-1)
CC1=C(C(=O)N(C(C)C)C(C)C)CC(CC(=O)NCc2ccco2)C(=O)N1CCC1=CCCCC1 (stereo not drawn)	none (no result: OPRM1-OPRD1 inv, HTR5A ag ctr, HTR5A inv ag, MOR-DOR ag-1)
COc1ccc(NC(=S)NCCc2c[nH]c3ccc(OC)cc23)c(OC)c1	HTR5A ag ctr 15.7 | MOR-DOR ag-2 inactive | HTR5A ag conf inactive
CC(C)C(NC(=O)/C(=C/c1ccco1)NC(=O)c1ccc(Br)o1)C(=O)O (stereo not drawn)	none
CC1(C(=O)Nc2ccc3c(c2)OCCO3)CN(S(C)(=O)=O)CC(=O)N1CC(F)(F)F (stereo not drawn)	none (no result: OPRM1-OPRD1 inv, HTR5A ag ctr, HTR5A inv ag, MOR-DOR ag-1)
O=C1C=C(O)c2cccc3cccc1c23	none
Cc1ccc(Nc2nc(-c3cccnc3)nc3ccccc23)cc1	none
CCNc1cc(=O)n(C)c(=O)n1C	none
N#CCCNS(=O)(=O)c1ccc(C(=O)OCCCOC(=O)c2ccc(S(=O)(=O)NCCC#N)cc2)cc1	none
Cc1ccc(CNc2nc3cc(-c4ccccc4)sc3c(=O)n2C)c(C)c1	none (no result: OPRM1-OPRD1 inv, HTR5A ag ctr, HTR5A inv ag, MOR-DOR ag-1)
CCN(CC)CCCNc1ccc(-c2nnc(-c3ccc(OCC(C)C)cc3)o2)cn1	HTR5A ag ctr 18 | MOR-DOR ag-2 inactive | HTR5A ag conf inactive
CCN(CC)CCCNC(=S)N1CCN(c2nc3ccccc3n2CC)CC1	HTR5A ag ctr 19 | MOR-DOR ag-2 inactive | HTR5A ag conf 46
Cc1csc(Cn2c(CN(C)C)nc3ccccc3c2=O)n1	none
CC1(C(=O)Nc2ccc(Cl)cc2)Cc2c(-c3ccc(C(N)=O)cc3)ccnc2O1 (stereo not drawn)	none (no result: OPRM1-OPRD1 inv, HTR5A ag ctr, HTR5A inv ag, MOR-DOR ag-1)
CCCCCCCCCCOC(=O)Cn1c(COc2ccccc2)[n+](C)c2ccccc21	HTR5A ag ctr 15.2 | MOR-DOR ag-2 inactive | HTR5A ag conf inactive
C=CCn1c(SCC(=O)NC(=O)NCc2ccco2)nc2sc(C)c(C)c2c1=O	HTR5A ag ctr 16.7 | MOR-DOR ag-2 inactive | HTR5A ag conf inactive
CCCCCCCCSC1=CC(=O)C(OC)=C(OC)C1=O	none (no result: OPRM1-OPRD1 inv, HTR5A ag ctr, HTR5A inv ag, MOR-DOR ag-1)
C/C(=N\NC(=O)c1ccccc1[N+](=O)[O-])c1ccc(Br)s1	none
CCOc1cccc(N2CCN(CCNC(=O)Nc3ccc(C)cc3)CC2)c1C	HTR5A ag ctr 15 | MOR-DOR ag-2 inactive | HTR5A ag conf 20
COc1ccc(Cn2c(C)nc3oc4cc(OC)ccc4c(=O)c3c2=O)cc1	HTR5A ag ctr 16.2 | MOR-DOR ag-2 327.2 | HTR5A ag conf inactive
C=C1C(=O)OC2C=C(CO)CCC=C(CO)CC(OC(=O)C(C)C)C12 (stereo not drawn)	none
COc1ccc2oc(=O)c(C(=O)N3CCc4ccccc43)cc2c1	HTR5A ag ctr 15.0 | MOR-DOR ag-2 inactive | HTR5A ag conf inactive
O=[N+]([O-])c1ccccc1/C=C/CN1CCN(Cc2ccc3c(c2)OCO3)CC1	none
